How the values were obtained:
Conditions in all cases: concentration: 1 μM, replicates: in singlicate; n = 1
FLT1 = tested on: FLT1
FLT3-autoinhibited = tested on: FLT3-autoinhibited
FLT3 = tested on: FLT3
FLT4 = tested on: FLT4
FRK = tested on: FRK
FYN = tested on: FYN
GAK = tested on: GAK
GCN2(Kin.Dom.2,S808G) = tested on: T1, GCN2(Kin.Dom.2,S808G)
T1 construct: gene EIF2AK4

GRK1 = tested on: GRK1
GRK2 = tested on: T2, GRK2
T2 construct: gene ADRBK1
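Further: KINOMEscan kinase panel screen.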

Compound | %Inh (FLT1) | %Inh (FLT3-autoinhibited) | %Inh (FLT3) | %Inh (FLT4) | %Inh (FRK) | %Inh (FYN) | %Inh (GAK) | %Inh (GCN2(Kin.Dom.2,S808G)) | %Inh (GRK1) | %Inh (GRK2)
O=C1NC(=O)C(c2ccc(Cl)cc2)=C1Nc1cccc(Cl)c1 [SB-317651] | 0% | 11% | 0% | 0% | 0% | 0% | 0% | 2% | 11% | 0%
COC(=O)c1cccc(NC(=O)NC2CCN(c3ccnc(Nc4ccc(OC)cc4)n3)C2)c1 (stereo not shown) [GSK1379746] | 26% | 0% | 0% | 4% | 11% | 8% | 0% | 0% | 0% | 0%
NS(=O)(=O)c1cccc(N/C=C2\C(=O)Nc3ccc(S(=O)(=O)Cc4c(Cl)cccc4Cl)cc32)c1 [GSK398099] | 12% | 0% | 0% | 0% | 0% | 35% | 18% | 0% | 0% | 0%
Cc1c(Cn2c(C)c(C)n3c(=O)cc(N4CCOCC4)nc23)cccc1C(F)(F)F [GSK2328680] | 8% | 0% | 0% | 0% | 6% | 2% | 8% | 0% | 9% | 0%
O=C(Nc1n[nH]c2nc(-c3cccs3)c(Br)cc12)C1CCCC1 [SB-743341] | 10% | 34% | 39% | 0% | 5% | 6% | 0% | 0% | 26% | 0%
CC(=O)c1c(C)c2cnc(Nc3ccn(C)n3)nc2n(C2CCCC2)c1=O | 4% | 2% | 0% | 0% | 28% | 0% | 0% | 36% | 0% | 17%
Fc1ccc(-c2nc3n(c2-c2ccncc2)CCS3)cc1 [GI98581] | 35% | 0% | 0% | 12% | 14% | 22% | 53% | 3% | 0% | 0%
O=c1cc(N2CCOCC2)nc2n(Cc3ccccc3F)ccn12 [GSK2297428] | 24% | 0% | 0% | 2% | 20% | 0% | 0% | 0% | 0% | 0%
CCc1ccc(-c2ccc3c(c2)-c2n[nH]cc2S(=O)(=O)N3C)cc1 | 14% | 4% | 56% | 0% | 2% | 14% | 0% | 24% | 6% | 0%
Cc1nccc(-c2c(-c3ccc(F)cc3)ncn2CCCN2CCOCC2)n1.Cl [SB-282975] | 21% | 19% | 6% | 23% | 2% | 9% | 9% | 0% | 78% | 0%
Cn1cnc2c(N)ncnc21 [SKF-97623] | 0% | 100% | 0% | 0% | 0% | 0% | 0% | 27% | 0% | 29%
CN1c2ccc(-c3ccc(C(N)=O)cc3)cc2-c2[nH]ncc2S1(=O)=O | 5% | 27% | 31% | 0% | 0% | 3% | 6% | 33% | 1% | 0%
Fc1ccc(-c2nc[nH]c2-c2ccncc2)cc1 [SB-217360] | 0% | 0% | 5% | 9% | 0% | 0% | 57% | 0% | 25% | 0%
COc1ccc(Nc2nccc(N3CCC(NC(=O)C(C)c4ccc(Cl)cc4)C3)n2)cc1 (stereo not shown) [GSK1379735] | 21% | 5% | 10% | 5% | 0% | 15% | 11% | 9% | 7% | 0%
COC(=O)C(Cc1ccccc1)NC(=O)NC1CCN(c2ccnc(Nc3ccc(F)cc3)n2)C1 (stereo not shown) [GSK1379714] | 33% | 5% | 2% | 0% | 0% | 0% | 0% | 6% | 100% | 0%
CCn1c(-c2c(N)noc2C)nc2cnccc21 [SB-737856] | 20% | 0% | 0% | 0% | 11% | 3% | 21% | 7% | 0% | 0%
Nc1nccc(-c2c(-c3ccc(F)cc3)ncn2C2CCN(Cc3ccccc3)CC2)n1 [SB-219980] | 0% | 18% | 0% | 0% | 10% | 0% | 12% | 1% | 27% | 36%

Compound | %Inh (FLT1) | %Inh (FLT3-autoinhibited) | %Inh (FLT3) | %Inh (FLT4) | %Inh (FRK) | %Inh (FYN) | %Inh (GAK) | %Inh (GCN2(Kin.Dom.2,S808G)) | %Inh (GRK1) | %Inh (GRK2)
COc1cccc(CNC(=O)NC2CCN(c3ccnc(Nc4ccc(F)cc4)n3)C2)c1 (stereo not shown) [GSK1379723] | 31% | 0% | 0% | 12% | 16% | 0% | 12% | 0% | 13% | 0%
COc1ccc(CSc2nnc(-c3ccc4nccn4c3)o2)cc1C(F)(F)F | 35% | 25% | 15% | 9% | 0% | 0% | 6% | 0% | 5% | 0%
CNCc1ccc2nc(NC(=O)c3ccc(C(C)(C)C)cc3)cn2c1 | 27% | 19% | 66% | 29% | 1% | 6% | 5% | 0% | 13% | 39%
COC(=O)c1cccc(NC(=O)NC2CCN(c3ccnc(Nc4ccc(F)cc4)n3)C2)c1 (stereo not shown) [GSK1379725] | 24% | 0% | 0% | 0% | 13% | 15% | 0% | 0% | 5% | 0%
Fc1ccc(-c2nn3cccc(F)c3c2-c2ccncc2)cc1 [GW475620] | 27% | 2% | 0% | 25% | 14% | 16% | 65% | 0% | 0% | 6%
O=C(Nc1n[nH]c2nc(-c3ccco3)c(Br)cc12)C1CCN(Cc2ccccc2)C1.O=C(O)[C@H](O)[C@@H](O)C(=O)O (stereo not shown) [SB-742034] | 0% | 10% | 7% | 6% | 0% | 0% | 8% | 0% | 42% | 0%
CNc1nc(-c2ccc3c(N)n[nH]c3c2)cc(N2C[C@@H](C(=O)NC3CCCCC3)OC[C@H]2C)n1 [GSK2375584] | 25% | 20% | 0% | 0% | 4% | 6% | 0% | 0% | 12% | 0%
CSc1ccc(-c2nc3n(c2-c2ccncc2)CCC3)cc1 [SKF-105561] | 7% | 7% | 8% | 0% | 0% | 0% | 10% | 2% | 8% | 0%
Nc1ncnc2occ(-c3ccc4c(c3)CCN4C(=O)Cc3cc(F)ccc3F)c12 [GSK2645446] | 6% | 0% | 0% | 1% | 0% | 0% | 0% | 0% | 0% | 0%
COc1ccc(-c2coc3ccc(-c4nnc(C)o4)cc23)cc1 | 0% | 0% | 0% | 0% | 0% | 2% | 0% | 0% | 12% | 0%
Cc1cccc2c(-c3ccncn3)c(-c3ccc(F)cc3)nn12 [GW515532] | 32% | 12% | 0% | 10% | 0% | 1% | 76% | 18% | 3% | 0%
O=C1NC(=O)C(c2ccc(Cl)cc2)=C1Nc1ccc(O)cc1 [SB-340867] | 0% | 0% | 6% | 0% | 0% | 0% | 0% | 0% | 0% | 0%
Cc1ccc(NC(=O)Nc2ccc(Cl)c(C(F)(F)F)c2)cc1-c1ccc(C(=O)Nc2ccncc2)cc1 [GSK1398470] | 23% | 0% | 27% | 0% | 42% | 44% | 14% | 15% | 0% | 0%
CCCCc1nn2ncccc2c1-c1ccnc(NC2CC2)n1 [GW684374] | 61% | 0% | 29% | 0% | 0% | 23% | 72% | 0% | 0% | 0%
O=c1cc(N2CCOCC2)nc2n(Cc3cccc(Cl)c3Cl)c3ccccc3n12 [GSK2299009] | 41% | 9% | 28% | 16% | 0% | 17% | 19% | 0% | 0% | 0%
Nc1cccc(-c2ccc3c(N)n[nH]c3c2)n1 [GSK2192730] | 0% | 13% | 0% | 0% | 0% | 29% | 17% | 0% | 21% | 0%
CNc1nc(-c2ccc3c(N)n[nH]c3c2)cc(N2C[C@@H](C(=O)Nc3ccccc3)CC[C@H]2C)n1 [GSK2298859] | 35% | 0% | 0% | 12% | 0% | 2% | 0% | 0% | 100% | 0%

— paper PMC5540273 (PLoS ONE, 2017)
